Screening results from PubChem BioAssay.
IEC-6 tox-1 = counter-screen for KLF5 inhibitors: cytotoxicity in IEC-6 cells | IEC-6 cytotoxicity, luminescence viability | inhibition, % at 5 µM | 0.78% of 290,000 active
SKKanGAS inh = SKKanGAS growth inhibition | inhibition, % at 7.5 µM | 1.3% of 300,000 active | S. pyogenes SKKanGAS, kanamycin growth, BacTiter-Glo, 6 h;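 active means mean replicate score, as percent of positive control median, at least 50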;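 further: strain carries kanamycin resistance gene driven by streptokinase promoter and grows in 40 µg/ml kanamycin; loss of luminescence reflects streptokinase promoter inhibition or plain growth inhibition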
CSC inhib = blocks cancer stem cells; cancer stem cell-like cells viability, luminescence; inhibition, % at 7.5 µM; 1.1% of 300,000 active; AID 2717; in the data active means inhibition above about 75%; tested in HMLE shEcad cells
aSyn UTR inh = 5' untranslated region of α-synuclein, MLPCN primary screen; alpha-synuclein 5'UTR reporter, inhibitor activity; inhibition, % (tested at 7.5 µM); 0.82% of 300,000 active; in the data active means inhibition above about 60%;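 further: H4 neuroglioblastoma cells stably carrying SNCA 5'UTR luciferase fusion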
KLF5 inhibitor = kruppel-like factor 5 inhibition. DLD-1 KLF5 promoter-luciferase reporter, luminescence. inhibition, % at 5 µM. 0.23% of 290,000 active. AID 1700;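 active means inhibition above a per-plate limit of that plate's mean compound inhibition plus 3 SD, cut at about 60% in these data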;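 further: higher means less KLF5 promoter-driven luciferase light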
KLF5 inh confirm = confirmation of KLF5 inhibitors; shares compounds with KLF5 inhibitor; DLD-1 KLF5 promoter firefly luciferase reporter, luminescence; inhibition, % at 4 µM; 79% of 610 active; AID 1834;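 active means inhibition above a set limit taken from the earlier primary screen, cut at about 63% in these data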
IEC-6 tox-2 = counter-screen for KLF5 inhibitors: cytotoxicity in rat IEC-6 cells; shares compounds with KLF5 inhibitor; IEC-6 rat intestinal cells, viability luminescence; inhibition, % at 4 µM; 56% of 610 active; in the data active means inhibition above about 23%;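 further: cells exposed to compounds for 48 hours before viability read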
IEC-6 tox confirm = IEC-6 cytotoxicity, confirmation assay; inhibition, % at 5 µM; 63% of 1,900 active; shares compounds with IEC-6 tox-1; IEC-6 rat intestinal epithelial viability, luminescence
Large screens that a line does not name were inactive (follow-up assays come after a bar, where shown). Compounds with a hit are over-represented: about 3% of the library has one in this group of screens. Unless noted, no stated cut-off is given here; in the data, active means inhibition above about 22%; inactive means the rest.

CC1CCN(Cc2c(C(=O)N/N=C/c3cc(Cl)ccc3O)nnn2-c2nonc2N)CC1	IEC-6 tox-1 50, SKKanGAS inh 66, aSyn UTR inh 62, KLF5 inhibitor 69 (no result: CSC inhib) | KLF5 inh confirm 86 | IEC-6 tox-2 42 | IEC-6 tox confirm 49
Cc1ccc(/C=N/NC(=O)c2c(-c3ccccc3)noc2C)c(O)c1	IEC-6 tox-1 26, KLF5 inhibitor 66 | KLF5 inh confirm 63 | IEC-6 tox-2 23 | IEC-6 tox confirm inactive
N=c1c2c(ncn1CCN1CCOCC1)Oc1ccc3ccccc3c1C2c1ccccc1 (stereo not given)	none
COc1ccc(C(=O)/C(=C\c2ccco2)N2C=CC=CC2=C(C#N)C#N)cc1	IEC-6 tox-1 83, aSyn UTR inh 77, KLF5 inhibitor 69 | KLF5 inh confirm inactive | IEC-6 tox-2 50 | IEC-6 tox confirm 62
O=C(CCNC(=O)C1CCN(S(=O)(=O)c2ccc(F)cc2)CC1)NC1CC1	none
CC[n+]1c(/C=C2\Sc3ccccc3N2C)ccc2cccc(C)c21	IEC-6 tox-1 71, SKKanGAS inh 69, aSyn UTR inh 116, KLF5 inhibitor 68 (no result: CSC inhib) | KLF5 inh confirm 115 | IEC-6 tox-2 55 | IEC-6 tox confirm 64
CSCCC(NC(=O)c1ccco1)C(=O)N1CC=C(c2ccccc2)CC1 (stereo not given)	none
COc1ccc(/C=N/NC(=O)c2[nH]c3ccc(Br)cc3c2-c2ccccc2)cc1	IEC-6 tox-1 73, aSyn UTR inh 80, KLF5 inhibitor 82 | KLF5 inh confirm 90 | IEC-6 tox-2 86 | IEC-6 tox confirm 83
CCCCCNC(=O)c1c[nH]c2ccc(S(=O)(=O)N3CCC4(CC3)OCCO4)cc2c1=O	none (no result: CSC inhib)
COC(=O)Nc1nc(-c2ccccc2)c(C(=O)c2ccc(Cl)cc2)s1	IEC-6 tox-1 56, aSyn UTR inh 94, KLF5 inhibitor 62 | KLF5 inh confirm 85 | IEC-6 tox-2 67 | IEC-6 tox confirm 58
CSc1nc(N(C)NC(=O)c2ccc(Cl)cc2)c2ccccc2n1	IEC-6 tox-1 80, aSyn UTR inh 93, KLF5 inhibitor 65 | KLF5 inh confirm 75 | IEC-6 tox-2 64 | IEC-6 tox confirm 63
O=C(Oc1cncc(Cl)c1)c1ccco1	none (no result: CSC inhib)
Cc1csc(=O)n1CCC(=O)N(C)Cc1c(F)cccc1Cl	none (no result: IEC-6 tox-1, SKKanGAS inh, aSyn UTR inh, KLF5 inhibitor)
CCOCCn1ccc2c(OCC(=O)NCc3ccccc3)cccc2c1=O	none (no result: IEC-6 tox-1, KLF5 inhibitor)
CC(=O)c1ccc(NS(=O)(=O)c2ccc(-c3cnc(C4CC4)o3)cc2)cc1	none (no result: CSC inhib)
COC(=O)c1[nH]c2c(c1C)C(=O)CC(c1ccccc1)C2 (stereo not given)	IEC-6 tox-1 87, KLF5 inhibitor 72 | KLF5 inh confirm 88 | IEC-6 tox-2 72 | IEC-6 tox confirm 64
Cc1ccccc1N1CCN(C2CCCN(C(=O)c3cn4cccc(C)c4n3)C2)CC1 (stereo not given)	none (no result: CSC inhib)
CCCCC(CCC(=O)O)(C(=O)OCC)c1csc(Nc2ccccc2)n1 (stereo not given)	none
COc1cc(-c2noc(C)c2/C=C/c2ccc(N)cc2)cc(OC)c1OC	IEC-6 tox-1 96, aSyn UTR inh 104, KLF5 inhibitor 66 | KLF5 inh confirm 91 | IEC-6 tox-2 73 | IEC-6 tox confirm 76
O=C(NC(Nc1nc2ccc([N+](=O)[O-])cc2s1)(C(F)(F)F)C(F)(F)F)c1ccccc1Cl	IEC-6 tox-1 76, CSC inhib 98, aSyn UTR inh 86, KLF5 inhibitor 77 | KLF5 inh confirm 87 | IEC-6 tox-2 90 | IEC-6 tox confirm 97
CC(C)(C)c1ccc(C(=O)NCCOc2ccccc2)cc1	none
CCOc1ccc(N(CC(=O)Nc2ccc(OC)cc2)C2=NC3CS(=O)(=O)CC3S2)cc1 (stereo not given)	none
Cc1cccc(C(=O)NCC(=O)NNC(=O)c2ccccc2O)c1	none (no result: IEC-6 tox-1, KLF5 inhibitor)
Cc1ccc(C(=O)N/N=C/c2cc(Br)ccc2O)cn1	IEC-6 tox-1 84, SKKanGAS inh 69, KLF5 inhibitor 83 | KLF5 inh confirm 87 | IEC-6 tox-2 inactive | IEC-6 tox confirm inactive
O=C(NNC(=S)NC(=O)c1cccs1)c1ccc(O)cc1	none (no result: SKKanGAS inh, aSyn UTR inh)
COc1ccccc1N1CCN(C(=O)C2c3ccccc3Oc3ccccc32)CC1	IEC-6 tox-1 82, aSyn UTR inh 81, KLF5 inhibitor 70 | KLF5 inh confirm 70 | IEC-6 tox-2 57 | IEC-6 tox confirm 57
COCCNC(=O)/C(C#N)=c1\s/c(=C\c2ccccc2OC(F)F)c(=O)n1Cc1ccccc1	none
CC1CCN(Cc2c(C(=O)N/N=C/c3cc(Br)ccc3O)nnn2-c2nonc2N)CC1	IEC-6 tox-1 57, SKKanGAS inh 80, aSyn UTR inh 77, KLF5 inhibitor 70 (no result: CSC inhib) | KLF5 inh confirm 84 | IEC-6 tox-2 42 | IEC-6 tox confirm 62
Cc1ccnc(N2CCC(C(=O)Nc3ccc4c(c3)OCCO4)CC2)n1	none
Cc1c(NC(=O)COc2c(F)c(F)c(F)c(F)c2F)c(=O)n(-c2ccccc2)n1C	none
COc1ccc(Cc2nnc(SCC(=O)N3CCCCC3)o2)cc1	none
CSc1nc(N(C)NC(=O)c2ccccc2)c2ccccc2n1	IEC-6 tox-1 78, KLF5 inhibitor 76 (no result: CSC inhib) | KLF5 inh confirm 75 | IEC-6 tox-2 65 | IEC-6 tox confirm 55
COc1ccc(C(=O)N2CCN(C(=O)c3cc(OC)c(OC)c(OC)c3)CC2)cc1	none
COc1ccc(S(=O)(=O)/N=C2\C=C(Nc3ccc(O)cc3)C(=O)c3ccccc32)cc1	IEC-6 tox-1 101, SKKanGAS inh 103, aSyn UTR inh 100, KLF5 inhibitor 104 (no result: CSC inhib) | KLF5 inh confirm 114 | IEC-6 tox-2 102 | IEC-6 tox confirm 100
C=CCOC(=O)c1[nH]c2c(c1C)C(=O)CC(c1ccco1)C2 (stereo not given)	IEC-6 tox-1 89, aSyn UTR inh 69, KLF5 inhibitor 90 | KLF5 inh confirm 84 | IEC-6 tox-2 60 | IEC-6 tox confirm 56
CCOc1ccc(Nc2cc(C)nc(-n3nc(C)cc3C)n2)cc1	IEC-6 tox-1 84, SKKanGAS inh 87, aSyn UTR inh 63, KLF5 inhibitor 81 | KLF5 inh confirm 81 | IEC-6 tox-2 56 | IEC-6 tox confirm 52
CN(C)c1ccc(C(=O)NNC(=O)c2ccc(Cl)cc2)cc1	none
COc1cc2c(c(OC)c1OC)-c1ccc(OC)c(=O)cc1C(NC(C)=O)CC2 (stereo not given)	IEC-6 tox-1 94, aSyn UTR inh 75, KLF5 inhibitor 71 | KLF5 inh confirm 88 | IEC-6 tox-2 82 | IEC-6 tox confirm 80
CCOc1ccc(NC(=O)CN2CCC(n3cnc4cc(F)ccc43)CC2)cc1	none
CCOC(=O)c1[nH]c(C)c(C(=O)Nc2cc(Cl)ccc2C)c1C	IEC-6 tox-1 82, KLF5 inhibitor 72 | KLF5 inh confirm 68 | IEC-6 tox-2 61 | IEC-6 tox confirm 63
